Results from PubChem BioAssay (NCI).
Values joined by “and” are separate entries in the source; they are usually repeats but may differ in a detail not shown here. Identical values can stand only once. Compounds without any hit were thinned out: in the full panel of roughly 83,000, 20% have a hit.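 How to read the values: 0–100, growth inhibition (40 = 60% inhibited); 0, no net growth; -100 to 0, cell death (-40 = 40% of starting cells died; -100 = all dead).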 Active and inactive are the calls of the source. Rule for the calls: active = growth percent below 10; inactive = the rest.

Assays:
Experiment in all cases: NCI-60 one-dose screen, 48 h (100 = growth as untreated, 0 = no growth, -100 = all killed)
Conditions in all cases: 10 µM unless noted
HCT-15 colon = system: HCT-15 colon
SNB-75 CNS = system: SNB-75 CNS
SNB-19 CNS = system: SNB-19 CNS
U251 CNS = system: U251 CNS
PC-3 prostate = system: PC-3 prostate
SK-MEL-5 melanoma = system: SK-MEL-5 melanoma
UACC-62 melanoma = system: UACC-62 melanoma
LOX IMVI melanoma = system: LOX IMVI melanoma
SK-MEL-28 melanoma = system: SK-MEL-28 melanoma
SK-MEL-2 melanoma = system: SK-MEL-2 melanoma
EKVX NSCLC = system: EKVX NSCLC
SN12C renal = system: SN12C renal
UO-31 renal = system: UO-31 renal
TK-10 renal = system: TK-10 renal
ACHN renal = system: ACHN renal
CAKI-1 renal = system: CAKI-1 renal
A498 renal = system: A498 renal
CCRF-CEM leukemia = system: CCRF-CEM leukemia
MOLT-4 leukemia = system: MOLT-4 leukemia
HT29 colon = system: HT29 colon

SMILES | growth (HCT-15 colon) | growth (SNB-75 CNS) | growth (SNB-19 CNS) | growth (U251 CNS) | growth (PC-3 prostate) | growth (SK-MEL-5 melanoma) | growth (UACC-62 melanoma) | growth (LOX IMVI melanoma) | growth (SK-MEL-28 melanoma) | growth (SK-MEL-2 melanoma) | growth (EKVX NSCLC) | growth (SN12C renal) | growth (UO-31 renal) | growth (TK-10 renal) | growth (ACHN renal) | growth (CAKI-1 renal) | growth (A498 renal) | growth (CCRF-CEM leukemia) | growth (MOLT-4 leukemia) | growth (HT29 colon)
N=C(N)c1ccc(-c2ccc(-c3ccc(F)cc3)s2)nc1 | 10.4% (inactive) | 100% (inactive) | 80.1% (inactive) | 22.3% (inactive) | 65.3% (inactive) | 77% (inactive) | 95.9% (inactive) | 18.6% (inactive) | 102% (inactive) | 101% (inactive) | 79.3% (inactive) | 75.3% (inactive) | 74.1% (inactive) | 108% (inactive) | 76% (inactive) | 65.4% (inactive) | 79% (inactive) | 47.8% (inactive) | 26.3% (inactive) | 
C=C(C)[C@@H]1CC[C@]2(C(=O)N3CCN(C)CC3)CC[C@]3(C)[C@H](CC[C@@H]4[C@@]5(C)CC(CCCNC(C)=O)(CCCNC(C)=O)[C@H](OC(C)=O)C(C)(C)[C@@H]5CC[C@]43C)[C@@H]12 | 86.8% (inactive) | 89.2% (inactive) | 99% (inactive) | 98.2% (inactive) | 74.9% (inactive) | 91.5% (inactive) | 99.3% (inactive) | 97.8% (inactive) | 103% (inactive) | 112% (inactive) | 96.4% (inactive) | 96.5% (inactive) | 80.5% (inactive) | 109% (inactive) |  | 79.3% (inactive) | 109% (inactive) | 91.8% (inactive) | 85.7% (inactive) | 
COc1cc(Nc2nc3ccccc3cc2C(=O)Nc2ccc(F)c(F)c2)cc(OC)c1OC | 13.5% (inactive) | 45.4% (inactive) | 25.3% (inactive) | 19.1% (inactive) |  | 13.8% (inactive) |  | 17.6% (inactive) | 35.7% (inactive) | 48.2% (inactive) | 30% (inactive) | 12.5% (inactive) | 21.8% (inactive) | 47.8% (inactive) | 5.68% (active) | 46.5% (inactive) | -3.64% (active) | 24.7% (inactive) | 14.2% (inactive) | 28.5% (inactive)
CCN(CC)CCCN1C(=O)c2c(c(C)c3c(oc4cc(OC)ccc43)c2C)C1=O | 80.6% (inactive) | 146% (inactive) | 99.1% (inactive) | 103% (inactive) | 85.3% (inactive) | 77.6% (inactive) | 102% (inactive) | 87.7% (inactive) | -82.6% (active) | 112% (inactive) | 99.3% (inactive) | 89.1% (inactive) | 67.4% (inactive) | 112% (inactive) | 63.1% (inactive) | 93.2% (inactive) | 97.7% (inactive) | 61% (inactive) | 93.9% (inactive) | 
COc1cc(/C=C/C(=O)c2ccc(NC(=O)CSc3nnc(-c4cc(-c5ccccc5)nc5ccccc45)n3-c3ccccc3)cc2)cc(OC)c1OC | 65.9% (inactive) | 104% (inactive) | 95.1% (inactive) | 94% (inactive) | 81.6% (inactive) | 87% (inactive) | 71.9% (inactive) | 89.4% (inactive) | 101% (inactive) | 100% (inactive) | 84.9% (inactive) | 83.8% (inactive) | 87.7% (inactive) | 109% (inactive) | 78.6% (inactive) | 72.4% (inactive) | 87.8% (inactive) | 84.2% (inactive) | 52.7% (inactive) | 
O=C1/C(=C/c2ccccc2)CN(C(=O)C(Cl)Cl)C/C1=C\c1ccccc1 | -24.2% (active) | 43.9% (inactive) | -35.8% (active) | -63.8% (active) | -32.8% (active) | -32.3% (active) | -66.4% (active) | -88.4% (active) | -25.7% (active) | 38.4% (inactive) | 12.2% (inactive) | -40.7% (active) | -52.8% (active) | 59.5% (inactive) | -74.6% (active) | 4.64% (active) | 4.17% (active) | 8.2% (active) | 4.99% (active) | 
COc1c(NC=O)c2c(c([N+](=O)[O-])c1OC)C(=O)OC2 | 115% (inactive) and 90.4% (inactive) | 89.1% (inactive) and 62.6% (inactive) | 102% (inactive) and 99.5% (inactive) | 99.9% (inactive) and 101% (inactive) | 90.7% (inactive) and 102% (inactive) | 112% (inactive) and 95.4% (inactive) | 104% (inactive) and 93.7% (inactive) | 103% (inactive) | 111% (inactive) and 103% (inactive) | 107% (inactive) and 120% (inactive) | 110% (inactive) and 85.7% (inactive) | 92.1% (inactive) and 94.8% (inactive) | 80.2% (inactive) | 114% (inactive) and 111% (inactive) | 130% (inactive) and 112% (inactive) | 105% (inactive) and 89.1% (inactive) | 111% (inactive) | 91.5% (inactive) and 3.53% (active) | 67.9% (inactive) and 115% (inactive) | 
O=c1c2c([nH]c3ccccc13)CCCC2 | 94.8% (inactive) and 23.8% (inactive) | 33.5% (inactive) | 102% (inactive) and 56.9% (inactive) | 97.4% (inactive) and 24.3% (inactive) |  | 99.3% (inactive) and 37.5% (inactive) | 89.6% (inactive) and 53.7% (inactive) | 102% (inactive) and 37.3% (inactive) | 106% (inactive) and 53.8% (inactive) | 103% (inactive) and -12% (active) | 103% (inactive) | 95.8% (inactive) and 56.5% (inactive) | 87.6% (inactive) and 50.4% (inactive) | 104% (inactive) and 62.2% (inactive) | 96.5% (inactive) and 57.9% (inactive) | 98.6% (inactive) and 54.6% (inactive) | 102% (inactive) and 49.1% (inactive) | -32.1% (active) and 37.1% (inactive) | 83.4% (inactive) and 34.7% (inactive) | 
